In PubChem BioAssay AID493214 (National Center for Advancing Translational Sciences (NCATS), 2011):
The source made the active and inactive calls. Calls come from the whole dose curve; as a rule, active = well fitted inhibition curve with a large enough effect; inactive = no such curve, though single readings can be large or run the other way.

Molecular target: 4'-phosphopantetheinyl transferase ffp (Bacillus subtilis) (UniProt Q9F4F7)
Experiment: Inhibitos of Bacillus subtilis Sfp phosphopantetheinyl transferase (PPTase): Dry Powder Followup
Settings: purified Sfp PPTase enzyme assay, dry powder retest
Description: The covalent attachment of a phosphopantetheinyl (4'-PP) arm to a variety of synthases and other proteins is a key posttranslational protein modification. The 4'-PP is installed on the proteins post-translationally from coenzyme A (CoA) on a conserved serine residue by action of phosphopantetheinyl transferase (PPTase) enzymes. Phosphopantetheinylation is essential for synthase activity, and removal of the PPTase gene precludes natural product synthesis in microorganisms, or in the case of fatty acid biosynthesis, renders the organism unviable. PPTase enzymes belong to a distinct structural superfamily. Within bacteria, these enzymes are grouped into two classes based upon primary structure, the AcpS-Type and Sfp-Type PPTases.
Sfp-type PPTases, corresponding to an activator of surfactin production in Bacillus subtilis, are responsible for modifying type I polyketide and nonribosomal peptide synthases of prokaryotes. Sfp-type PPTases are responsible for the activation of a variety of pathogen-associated virulence factors. Among these compounds are toxins such as mycolactone from Mycobacterium ulcerans, siderophores such as vibriobactin from Vibrio cholerae or mycobactin from Mycobacterium tuberculosis, as well as the mycolic acids which form the waxy cell wall of Mycobacteria. The biosyntheses of these natural products are considered attractive targets for drug design.
In search of small molecule Sfp-PPTase inhibitors, a fluorescence quenching assay was developed for detection of Bacillus subtilis Sfp-PPTase enzymatic activity in a miniaturized high-throughput format. The consensus ybbr acceptor peptide DALEFIASKLA was N-terminally labeled with Black Hole Quencher-2 (BHQ-2) and used in combination with rhodamine-labeled coenzyme A as a co-substrate.
Inhibition of Sfp-PPTase was detected by recording the fluorescence intensity change over a 30-minute reaction period at a 525 nm excitation and 598 nm emission. Reagents were supplied by Michael Burkart and Timothy Foley, University of California at San Diego.
This assay is a followup of dry powder purchasing, QC'ing of samples and retesting in the primary screening protocol.
Assay Buffer: 50 mM Hepes-Na pH 7.6, 10 mM MgCl2, 0.01% Nonidet P-40, and 0.01% BSA.
3 uL of Sfp-PPTase enzyme (final concentration 15 nM) and 1 uL of substrate mixture (final concentration for rhodamine-CoA and BHQ-2-YbbR 5 uM and 12.5 uM, respectively) dispensed in columns 1, 2, 5 - 48. Columns 1 and 2 used to generate neutral control (uninhibited reaction)
Three uL of reagents, consisting of buffer (in columns 3 and 4 as negative control) and Sfp-PPTase (in columns 1, 2, 5 - 48) were dispensed into 1,536-well Greiner black solid bottom plate. Compounds (23 nL) were transferred via Kalypsys pintool equipped with 1,536-pin array. The plate was incubated for 15 min at room temperature, followed by the addition of 1 uL substrate to start the reaction. The plate was then centrifuged at 1000 rpm for 15 seconds, and the fluorescence intensity recorded on a ViewLux High-throughput CCD imager (Perkin-Elmer) using standard BODIPY optics (525 nm excitation and 598 nm emission). The plate was then incubated for 30 minutes, and a second read on the ViewLux was performed. The fluorescence intensity difference over the 30-minute period was used to calculate the respective reaction rate for each well.

Sequence of 4'-phosphopantetheinyl transferase ffp (Bacillus subtilis) (Q9F4F7 whole entry, looked up): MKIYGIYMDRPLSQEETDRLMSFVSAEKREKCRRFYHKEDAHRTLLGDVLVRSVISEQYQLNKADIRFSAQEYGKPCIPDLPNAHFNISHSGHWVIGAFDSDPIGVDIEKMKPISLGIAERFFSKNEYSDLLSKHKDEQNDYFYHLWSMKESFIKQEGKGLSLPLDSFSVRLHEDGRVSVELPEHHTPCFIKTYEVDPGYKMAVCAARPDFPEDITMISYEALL

Potency, active:
O=C(CSc1ccccc1)Nc1nnc(COc2ccc(Cl)cc2)s1 6.63 µM
CCc1c(C)sc(NC(=O)C2CCCCC2C(=O)O)c1C(N)=O (centres undefined) 2.35 µM
C(=C1\Nn2c(COc3ccccc3)nnc2S1)/c1ccccc1 5.27 µM
CNC(=O)c1c(N)sc2c1CCCCC2 8.35 µM
O=C(/C=C/c1ccccc1)Nc1cccc(S(=O)(=O)Nc2ccccc2F)c1 0.527 µM
Nc1c(C(=O)Nc2ccccc2F)sc2nc(-c3ccco3)ccc12 10.5 µM
COc1ccc(OC)c(Nc2nc(=O)c3cccnc3s2)c1 13.2 µM
CCOC(=O)c1cc(-c2ccccc2)sc1NC(=O)c1ccc(OC)cc1 23.5 µM
CCOC(=O)c1c(C)[nH]c(C2=CSC(=NC3CC3)NN2)c1C 18.7 µM
O=C(CSc1ncnc2sc3c(c12)CCCCC3)NCc1ccco1 23.5 µM
CCOC(=O)c1c(-c2ccc(OC)cc2)csc1NC(=O)C1CCCO1 (centres undefined) 14.8 µM
COC(=O)Nc1sc2c(c1C(N)=O)CCC(C)C2 (centres undefined) 26.4 µM
CCN1CCN(C(=S)c2ccc(O)cc2)CC1 2.35 µM
S=C(Nc1ccccn1)c1ccccn1 26.4 µM
O=C(Nc1ccc(F)cc1)C1=CC(=O)N2CCN=C2S1 11.8 µM
CCOC(=O)c1nc(NCc2ccccc2)sc1C 16.7 µM
Cc1ccnc(NC(=S)N2CCN(c3cccc(C(F)(F)F)c3)CC2)c1 14.8 µM
C(/Cc1ccccc1)=C1\Nn2c(Cn3cnc4ccccc43)nnc2S1 21 µM
O=C(CN1C(=O)CC(c2ccco2)Sc2ccccc21)Nc1ccccc1F (centres undefined) 26.4 µM
Cc1ccc(C2=CSC(NC(=O)CSc3nncn3C)=NN2)cc1 21 µM
COC(=O)c1c(NC(=O)COC(=O)c2ccc(Cl)cc2[N+](=O)[O-])sc2c1CCCCC2 37.3 µM
CCC(C)(C)n1nnnc1C(c1ccc(O)c(OC)c1)N1CCc2ccccc2C1 (centres undefined) 21 µM
COC(=O)c1sc(NC(=O)c2cc(-c3ccccc3)nc3ccccc23)c(C#N)c1C 5.91 µM
CN(C)c1ccc(C(=S)N2CCN(Cc3ccccc3)CC2)cc1 5.27 µM
O=C(Nc1nnc(COc2ccc(Cl)cc2)s1)c1cccs1 18.7 µM
FC(F)(F)C1CCCN(c2nsc3ccccc23)C1 (centres undefined) 2.35 µM
CCOC(=O)c1c(NC(=O)c2ccccc2Cl)sc2c1CCc1ccccc1-2 2.64 µM
CC(C)(C)Cc1nnc(NC(=O)CSc2ccccc2)s1 5.91 µM
O=C(CSc1nc2scc(-c3ccco3)c2c(=O)n1-c1ccccc1)NCC1CCCO1 (centres undefined) 3.32 µM
c1csc(-c2nn3c(C4COc5ccccc5O4)nnc3s2)c1 (centres undefined) 21 µM
Cc1nc(SCC(=O)c2ccc(F)cc2)n[nH]1 83.5 µM
CCOC(=O)c1c(-c2ccc(C)o2)csc1NC(=O)CSc1nnnn1-c1ccccc1 2.35 µM
Clc1ccccc1-c1nnc2n1N/C(=C/Cc1ccccc1)S2 2.96 µM
O=C(Nc1nnc(COc2ccc(Cl)cc2)s1)c1ccco1 14.8 µM
